# PubChem BioAssay AID1851 (National Center for Advancing Translational Sciences (NCATS), 2009)
# Screen size: about 16,000 compounds; about 5,800 (36%) were called active. Not shown: some 23% with an inconclusive outcome. Calls come from the whole dose curve; as a rule, active = well fitted curve in the direction sought with a large enough effect; inconclusive = small, poorly fitted or top-dose-only effect, or effect the other way; inactive = no such curve, though single readings can be large or run the other way. This is one part of the list. Square brackets hold non-standard residues; d marks the D form. Peptide text beside a SMILES is read from it.
# Target: Cytochrome P450 2C19 (Homo sapiens) (UniProt P33261)
# Sequence (P33261 whole entry, looked up): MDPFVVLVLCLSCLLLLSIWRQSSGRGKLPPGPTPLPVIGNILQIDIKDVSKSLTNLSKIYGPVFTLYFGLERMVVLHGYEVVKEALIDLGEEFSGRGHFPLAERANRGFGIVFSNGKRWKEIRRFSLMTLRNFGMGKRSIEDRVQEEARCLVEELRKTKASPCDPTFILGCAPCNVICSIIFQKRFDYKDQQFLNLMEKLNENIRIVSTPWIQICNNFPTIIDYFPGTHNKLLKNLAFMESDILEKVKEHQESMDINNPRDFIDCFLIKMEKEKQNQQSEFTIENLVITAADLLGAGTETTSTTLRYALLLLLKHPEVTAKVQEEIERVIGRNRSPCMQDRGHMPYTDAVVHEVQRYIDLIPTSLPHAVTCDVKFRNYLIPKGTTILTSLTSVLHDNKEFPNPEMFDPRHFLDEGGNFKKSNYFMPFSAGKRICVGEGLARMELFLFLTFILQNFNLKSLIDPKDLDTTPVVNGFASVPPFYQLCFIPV
# Test: Cytochrome panel assay with activity outcomes
# Settings: recombinant CYP, pro-luciferin dealkylation, luminescence, p450-cyp2c19; series mostly up to 57.1 µM; activity, negative = inhibition: at the top concentration
# % is set by controls: 0 for no effect and ±100 for the full control effect.
SMILES,AC50,"activity, negative = inhibition"
Cc1ccc(CNC(=O)C2CCCN2C(=O)NCc2ccccc2)cc1 (stereo not given),10 µM (active),
C/C(CCN1CCc2nc(-c3ccccc3)c(-c3ccccc3)cc2C1)=N\O[C@@H](C)CN1CCCc2nc(C)c(C)cc21,,-28.4% [at 11.4 µM] (inactive)
COc1cc(CN2CCCCC2)cc2cc(C(=O)O)c(=O)oc12,,21% [at 11.4 µM] (inactive)
Cc1ccc(NC(=S)NC(=O)c2c(-c3ccccc3Cl)noc2C)cc1,2 µM (active),
CCCNC(=O)OC[C@@H]1O[C@H](c2ccccc2)C=C[C@@H]1Oc1ccc(OC)cc1,,-44.8% [at 11.4 µM] (inactive)
COc1ccc(-c2cc([C@H](O)[C@@H]3CCCCN3)c3ccccc3n2)cc1,3.98 µM (active),
Clc1ccccc1-c1nccc(NCCN2CCOCC2)n1,5.01 µM (active),
COc1ccc(OC)c(NC(=O)Cn2cccc2)c1,6.31 µM (active),
CC1CCN(C(=O)C2CCN(S(=O)(=O)c3cccc4nonc34)CC2)CC1,11.2 µM (active),
COc1ccc2c(c1OC)C(=O)N(C(C)C(=O)O)C2=O (stereo not given),,-21.8% (inactive)
c1ccc2c(Nc3ccncc3)nc(-c3ccc4c(c3)OCO4)nc2c1,3.98 µM (active),
Cc1cccc(NC(=S)NNC(=O)c2csc3c2CCCC3)c1,10 µM (active),
COc1ccc(CNc2nc(-c3ccc4c(c3)OCO4)nc3ccccc23)c(OC)c1,7.94 µM (active),
Cc1cc([N+](=O)[O-])ccc1-c1ccc(C2Nc3ccccc3C(=O)N2O)o1 (stereo not given),4.47 µM (active),
COC(=O)Cn1c(CN(Cc2ccccc2)Cc2ccccc2)nc2c1c(=O)[nH]c(=O)n2C,28.2 µM (active),
COc1ccc(C(=O)Oc2cc(/C=N/NS(=O)(=O)c3ccc(C)cc3)ccc2OC)cc1,1.78 µM (active),
COc1cc(OC)c(OC)cc1C=NCC1(c2ccccc2)CCCC1,,-3.79% (inactive)
C(=C\c1nnc(-c2cccs2)o1)/c1ccccc1,22.4 µM (active),
N#Cc1c(N2CCCCC2)nc(N)c2c(N)nc3c(c12)CC(c1ccccc1)O3 (stereo not given),6.31 µM (active),
CCc1nc(SCC(=O)c2ccc(Cl)s2)c2oc3ccccc3c2n1,0.562 µM (active),

SMILES,AC50,"activity, negative = inhibition"
N#CCCn1c(=O)c(-c2ccc(F)cc2)nc2cnc(Oc3cccc(Cl)c3)nc21,,24.7% (inactive)
COc1ccc(C(=O)NC2CCN(C(=S)Nc3cccc(C)c3)CC2)cc1,8.91 µM (active),
COc1ccc(N2C(=O)CCC(C(=O)O)C2c2ccc(F)cc2)cc1 (stereo not given),,0.032% (inactive)
CC(CO)Nc1nc(SCc2ccccc2)nc2sc3c(c12)CCC3 (stereo not given),3.16 µM (active),
COc1cccc(CC(C(=O)Nc2cc(C)ccc2C)c2nn[nH]n2)c1OC (stereo not given),11.2 µM (active),
CC(=O)OCCNC(=O)c1cccnc1,,25.9% (inactive)
CCc1nnc(SCc2ccc(OC(C)C)cc2)n1N,10 µM (active),
Cc1cc(OC(=O)c2ccccc2Cl)cc(=O)n1C,,-13.3% (inactive)
COc1ccc(-n2c(=O)c(-c3cccs3)nc3cnc(N4CCN(C)CC4)nc32)cc1,,-21.9% (inactive)
c1ccc2c(Nc3ccncc3)nc(-c3ccoc3)nc2c1,20 µM (active),
C[C@@H](C(=O)O)[C@H]1C[C@]1(C)[C@H](NC(=O)OCc1ccccc1)c1ccccc1,7.94 µM (active),
CCS(=O)(=O)N1CCC[C@H]2CN3CCc4cc(OC)ccc4[C@@H]3C[C@@H]21,,-31.5% (inactive)
CCOC(=O)N1CCN(c2c(-c3ccccc3)c3cc(Cl)ccc3[nH]c2=O)CC1,3.16 µM (active),
CO[C@H]1COC(=O)[C@H](C)NC(=O)C/C=C\[C@@H](C)[C@@H](NS(=O)(=O)c2ccc(C)cc2)COC(=O)[C@H](OCc2ccccc2)/C=C\[C@@H]1C,,6.49% [at 11.4 µM] (inactive)
O=C(O)CCCCCn1c(SCC(=O)N2CCCC2)nc2ccsc2c1=O,,16.5% (inactive)
COc1ccc(CCn2c3c(c(=O)[nH]c2=O)C(NC(=O)c2cccs2)(C(F)(F)F)C(=O)N3)cc1OC (stereo not given),,-27.7% (inactive)
C=CCOc1c(Br)cc(CNc2ccc(NC(=O)C(C)C)c(OC)c2)cc1OC,3.55 µM (active),
CCS(=O)(=O)N1CCC(C(=O)NCc2ccccc2OC)CC1,39.8 µM (active),
O=C(NCc1ccccc1Cl)C1CCN(S(=O)(=O)N2CCC3(CC2)OCCO3)CC1,22.4 µM (active),
COCCn1c(=O)c(-c2cccc(C#N)c2)nc2cnc(N3CCNCC3)nc21,,-35.5% (inactive)

SMILES,AC50,"activity, negative = inhibition"
Cc1cnc(CNc2ncncc2-c2ccoc2)cn1,,-27.2% (inactive)
O=c1onc(-c2cccs2)n1Cc1ccccc1,1 µM (active),
Cc1cc(C(=O)CSC(=S)SC(C)(C)C)ccc1Cl,1 µM (active),
O=C(Oc1ccccc1)N1CCC2(CC1)CCN(c1ccccc1)CC2,,-34.4% (inactive)
CCOC(=O)c1c(NC(=O)c2ccc(S(=O)(=O)N3CCOCC3)cc2)sc2c1CCN(C)C2,,30.2% (inactive)
CCCc1cc(=O)oc2cc(OCc3nn[nH]n3)ccc12,25.1 µM (active),
CCOC(=O)c1[nH]c(C(=O)O)c(CCC(=O)OC)c1C,,-4.44% (inactive)
COc1ccc(CN(CCC#N)C(=S)NC(=O)c2ccccc2)cc1,7.94 µM (active),
Cc1nnc(NC(=O)c2cccc(NC(=O)C(C)C)c2)s1,,-13.6% (inactive)
Cc1cc(C)n(Cc2ccc(NC(=O)c3ccc(COc4ccccc4Br)cc3)cc2)n1,3.98 µM (active),
Cc1cccc(NC(=O)CSc2nnc(-c3ccco3)c(-c3ccco3)n2)c1C,2.24 µM (active),
N[C@H](CO)C(=O)NCC(=O)O (H-[dS]-Gly-OH),,19% [at 11.4 µM] (inactive)
CCc1cc2c(nc1CC)CCN(CC/C(C)=N/OC[C@@H](C)[C@H](OCc1ccccc1)C(C)C)C2,,-15.6% [at 11.4 µM] (inactive)
N#CCCn1c(=O)c(-c2cccs2)nc2cnc(Oc3cccc(Cl)c3)nc21,,-34.9% (inactive)
CN(C)CCn1c(CO)nc2c1c(=O)n(C)c(=O)n2C,,29.8% [at 11.4 µM] (inactive)
Cc1cc(C)cc(-n2nnnc2SCC(=O)Nc2nc(-c3ccc(Cl)cc3)cs2)c1,3.55 µM (active),
Cc1ccc(S(=O)(=O)N[C@H]2COC(=O)[C@@H](C)COC(=O)[C@H](C)NC(=O)C/C=C\[C@H]2C)cc1,,9.82% [at 11.4 µM] (inactive)
CCN(CC)c1ccc(NC(=O)c2cccc(F)c2)c(C)c1,15.8 µM (active),
Cc1ccc(NC(=S)NCCN2CCOCC2)cc1C,5.01 µM (active),
CCN1C(=O)[C@H]2[C@H]3[C@H](O)[C@H](O)C/C(=N/O[C@@H](C)c4cn([C@H]5COC[C@H]5O)nn4)[C@@H]3CC[C@@H]2C1=O,,27.9% [at 11.4 µM] (inactive)
